From PMC4081100, “A DNA-binding-site landscape and regulatory network analysis for NAC transcription factors in Arabidopsis thaliana”

Columns and labels:
Assay in all cases: universal protein binding microarray (PBM); transcription factors of Arabidopsis thaliana; high values mean tight binding
Conditions in all cases: protein: recombinant; tags: GST; chain copies: 2; dsDNA, one strand shown
GST-ANAC092(1-176) = target: T1, GST-ANAC092(1-176) (Arabidopsis thaliana, UniProt Q9FKA0 1-176)
T1 sequence: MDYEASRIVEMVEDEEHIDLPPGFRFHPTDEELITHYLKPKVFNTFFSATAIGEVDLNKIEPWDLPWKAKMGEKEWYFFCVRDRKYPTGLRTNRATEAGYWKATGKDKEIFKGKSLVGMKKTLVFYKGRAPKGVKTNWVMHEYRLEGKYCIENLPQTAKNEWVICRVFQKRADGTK
How it was run: (§1)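 Binding is expressed as the normalised enrichment score (E-score). Proteins carrying a GST tag, whether NAC-domain, full-length or DNA-binding-domain forms, were induced in cells, and zinc acetate was added for zinc-finger proteins. After purification on glutathione–Sepharose 4B and quantification by A280 or anti-GST western blot, each was applied in duplicate at 200 to 500 nM final to custom all-10-mer Agilent 4 × 180K arrays made double-stranded by primer extension. Gapped and ungapped 8-mers were scored.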

GST-NTL6(1-168) = GST-NTL6(1-168) (Arabidopsis thaliana, UniProt Q9SCK6 1-168)
Sequence of GST-NTL6(1-168) (Q9SCK6 1-168): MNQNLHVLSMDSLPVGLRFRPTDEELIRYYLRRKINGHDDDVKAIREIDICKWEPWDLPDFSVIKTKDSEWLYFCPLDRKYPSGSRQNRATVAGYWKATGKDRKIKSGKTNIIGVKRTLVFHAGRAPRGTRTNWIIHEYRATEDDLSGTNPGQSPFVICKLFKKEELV
How it was run: as §1

GST-ANAC019 NAC domain = target: T2, GST-ANAC019 NAC domain (Arabidopsis thaliana, UniProt Q9C932 14-162)
T2 sequence: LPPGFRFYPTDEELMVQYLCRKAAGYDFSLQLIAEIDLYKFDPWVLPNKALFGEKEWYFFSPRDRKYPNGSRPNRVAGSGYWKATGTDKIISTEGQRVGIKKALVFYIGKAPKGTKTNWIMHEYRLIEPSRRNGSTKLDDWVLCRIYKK
How it was run: as §1

[1] = target: T3, GST-ANAC092(1-285) full length (Arabidopsis thaliana, UniProt Q9FKA0 1-285)
T3 sequence: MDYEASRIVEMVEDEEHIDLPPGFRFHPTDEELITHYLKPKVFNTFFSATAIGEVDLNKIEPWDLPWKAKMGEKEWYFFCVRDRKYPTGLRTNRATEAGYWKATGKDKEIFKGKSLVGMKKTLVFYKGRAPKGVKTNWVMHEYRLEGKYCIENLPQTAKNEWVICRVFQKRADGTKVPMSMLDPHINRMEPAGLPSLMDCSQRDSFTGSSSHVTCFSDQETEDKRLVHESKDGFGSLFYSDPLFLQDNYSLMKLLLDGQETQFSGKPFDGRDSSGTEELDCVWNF
How it was run: as §1

GST-NST2(1-184) = target: T4, GST-NST2(1-184) (Arabidopsis thaliana, UniProt Q9M274 1-184)
T4 sequence: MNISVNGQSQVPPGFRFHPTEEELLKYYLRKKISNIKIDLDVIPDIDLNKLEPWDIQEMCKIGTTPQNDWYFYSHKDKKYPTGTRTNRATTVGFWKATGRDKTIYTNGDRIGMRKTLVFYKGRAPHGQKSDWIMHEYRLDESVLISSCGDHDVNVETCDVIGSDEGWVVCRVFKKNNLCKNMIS
How it was run: as §1

GST-NTL8 NAC domain = target: T5, GST-NTL8 NAC domain (Arabidopsis thaliana, UniProt Q9XIN7 14-156)
T5 sequence: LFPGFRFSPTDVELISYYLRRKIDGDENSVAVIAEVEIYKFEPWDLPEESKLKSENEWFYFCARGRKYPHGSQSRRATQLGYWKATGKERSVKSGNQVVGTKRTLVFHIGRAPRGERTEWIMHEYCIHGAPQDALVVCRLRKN
How it was run: as §1

GST-SND1(1-203) = target: T6, GST-SND1(1-203) (Arabidopsis thaliana, UniProt Q9LPI7 1-203)
T6 sequence: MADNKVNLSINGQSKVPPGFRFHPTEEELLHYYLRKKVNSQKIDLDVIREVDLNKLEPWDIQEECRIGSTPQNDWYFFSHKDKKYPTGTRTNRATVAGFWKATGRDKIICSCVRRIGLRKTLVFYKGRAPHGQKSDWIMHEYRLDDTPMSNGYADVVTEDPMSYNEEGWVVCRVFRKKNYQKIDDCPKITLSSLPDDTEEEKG
How it was run: as §1

GST-VND3 NAC domain = target: T7, GST-VND3 NAC domain (Arabidopsis thaliana, UniProt Q9FH59 12-162)
T7 sequence: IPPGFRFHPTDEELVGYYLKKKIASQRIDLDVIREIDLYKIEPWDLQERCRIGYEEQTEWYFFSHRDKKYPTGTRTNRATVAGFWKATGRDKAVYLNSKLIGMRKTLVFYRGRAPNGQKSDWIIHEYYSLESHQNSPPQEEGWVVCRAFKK
How it was run: as §1

GST-VND7 NAC domain = target: T8, GST-VND7 NAC domain (Arabidopsis thaliana, UniProt Q9C8W9 9-158)
T8 sequence: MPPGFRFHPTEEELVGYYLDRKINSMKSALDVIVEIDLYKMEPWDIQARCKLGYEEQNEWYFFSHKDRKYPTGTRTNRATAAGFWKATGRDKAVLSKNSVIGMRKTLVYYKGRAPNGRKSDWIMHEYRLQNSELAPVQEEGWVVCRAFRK
How it was run: as §1

GST-NAP(1-166) = target: T9, GST-NAP(1-166) (Arabidopsis thaliana, UniProt O49255 1-166)
T9 sequence: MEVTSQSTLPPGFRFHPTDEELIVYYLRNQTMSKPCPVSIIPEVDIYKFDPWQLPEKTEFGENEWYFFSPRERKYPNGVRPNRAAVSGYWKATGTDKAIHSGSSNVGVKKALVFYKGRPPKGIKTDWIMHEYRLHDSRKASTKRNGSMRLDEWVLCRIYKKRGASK
How it was run: as §1

GST-ANAC055(1-171) = target: T10, GST-ANAC055(1-171) (Arabidopsis thaliana, UniProt Q9LDY8 1-171)
T10 sequence: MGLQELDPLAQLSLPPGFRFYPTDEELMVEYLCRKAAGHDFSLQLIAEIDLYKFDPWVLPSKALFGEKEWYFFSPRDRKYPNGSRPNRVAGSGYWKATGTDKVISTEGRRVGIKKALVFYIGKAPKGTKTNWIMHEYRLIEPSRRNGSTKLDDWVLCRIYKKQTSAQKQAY
How it was run: as §1

GST-ATAF1 NAC domain = target: T11, GST-ATAF1 NAC domain (Arabidopsis thaliana, UniProt Q39013 7-158)
T11 sequence: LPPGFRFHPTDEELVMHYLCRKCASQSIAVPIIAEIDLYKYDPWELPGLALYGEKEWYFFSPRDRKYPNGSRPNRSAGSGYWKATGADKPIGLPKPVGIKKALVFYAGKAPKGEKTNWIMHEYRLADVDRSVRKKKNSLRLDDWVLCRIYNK
How it was run: as §1

Row | Sequence | binding signal (GST-ANAC092(1-176)) | binding signal (GST-NTL6(1-168)) | binding signal (GST-ANAC019 NAC domain) | binding signal [1] | binding signal (GST-NST2(1-184)) | binding signal (GST-NTL8 NAC domain) | binding signal (GST-SND1(1-203)) | binding signal (GST-VND3 NAC domain) | binding signal (GST-VND7 NAC domain) | binding signal (GST-NAP(1-166)) | binding signal (GST-ANAC055(1-171)) | binding signal (GST-ATAF1 NAC domain)
1 | AAGCAAGC | 0.344 E-score | 0.167 E-score | 0.0929 E-score | 0.417 E-score | 0.23 E-score | 0.209 E-score | 0.443 E-score | 0.139 E-score | 0.114 E-score | – | – | –
2 | AGGGTAAG | 0.0785 E-score | 0.245 E-score | 0.0566 E-score | – | 0.0565 E-score | 0.429 E-score | 0.111 E-score | 0.0682 E-score | 0.0597 E-score | 0.0509 E-score | – | –
3 | TACGCCAA | 0.413 E-score | 0.0645 E-score | 0.0981 E-score | 0.439 E-score | 0.251 E-score | 0.0846 E-score | 0.454 E-score | 0.171 E-score | 0.244 E-score | – | 0.172 E-score | 0.309 E-score
4 | CAAGCAAC | 0.426 E-score | 0.239 E-score | 0.1 E-score | 0.442 E-score | 0.311 E-score | 0.13 E-score | 0.435 E-score | 0.164 E-score | 0.139 E-score | – | 0.139 E-score | –
5 | ACGCTACA | 0.27 E-score | 0.051 E-score | – | 0.404 E-score | 0.249 E-score | – | 0.402 E-score | 0.101 E-score | 0.0811 E-score | 0.0555 E-score | 0.0711 E-score | 0.0647 E-score
6 | AAGCAACC | 0.425 E-score | 0.329 E-score | – | 0.453 E-score | 0.349 E-score | 0.301 E-score | 0.479 E-score | 0.114 E-score | 0.136 E-score | – | 0.0668 E-score | 0.0659 E-score
7 | CTAAGCAA | 0.201 E-score | 0.461 E-score | 0.0628 E-score | 0.314 E-score | 0.272 E-score | 0.254 E-score | 0.473 E-score | 0.134 E-score | 0.184 E-score | – | – | –
8 | CTAAGTTA | 0.294 E-score | 0.393 E-score | – | 0.279 E-score | 0.282 E-score | – | 0.413 E-score | 0.21 E-score | 0.0803 E-score | – | 0.13 E-score | 0.173 E-score
9 | AGAAGGAA | 0.192 E-score | 0.417 E-score | 0.0646 E-score | 0.156 E-score | 0.177 E-score | 0.379 E-score | 0.157 E-score | 0.0779 E-score | 0.0759 E-score | – | 0.117 E-score | 0.149 E-score
10 | TGGAGTAA | 0.319 E-score | 0.105 E-score | – | 0.342 E-score | 0.317 E-score | – | 0.454 E-score | 0.0609 E-score | 0.131 E-score | – | 0.128 E-score | 0.11 E-score
11 | GAAGCAAC | 0.372 E-score | 0.399 E-score | – | 0.417 E-score | 0.282 E-score | 0.416 E-score | 0.443 E-score | 0.0788 E-score | 0.228 E-score | – | 0.142 E-score | 0.103 E-score
12 | GTTGCTTA | 0.342 E-score | 0.425 E-score | – | 0.393 E-score | 0.327 E-score | 0.13 E-score | 0.469 E-score | 0.0814 E-score | 0.14 E-score | – | 0.0695 E-score | 0.0821 E-score
13 | GAGGTAAC | 0.191 E-score | 0.155 E-score | 0.078 E-score | 0.2 E-score | 0.078 E-score | 0.437 E-score | 0.236 E-score | 0.0659 E-score | 0.0864 E-score | – | – | 0.0779 E-score
14 | ATACTTAA | 0.0831 E-score | 0.445 E-score | – | 0.164 E-score | 0.224 E-score | 0.154 E-score | 0.246 E-score | 0.187 E-score | 0.106 E-score | 0.0565 E-score | 0.14 E-score | 0.245 E-score
15 | AAACACGC | 0.415 E-score | – | 0.261 E-score | 0.442 E-score | 0.198 E-score | – | 0.259 E-score | 0.201 E-score | 0.21 E-score | 0.225 E-score | 0.262 E-score | 0.233 E-score
